# Measured values from PubChem BioAssay AID2685 (National Center for Advancing Translational Sciences (NCATS), 2010).
# The whole screen tested about 320,000 compounds, of which about 2,100 (0.66%) were called active. Another 53% or so got no clear call; they are omitted. The call rests on the fitted dose curve; in most records, active means well fitted inhibition curve with a large enough effect in the signal ratio, with a control signal flat (not every such curve was filed as active); inconclusive means small, poorly fitted or top-dose-only effect, or effect the other way, or a change in a side signal; inactive means flat fitted curve, though single readings scatter; the % refers to the signal ratio. The sample as a whole holds a higher share of actives than the screen did.
# Experiment: qHTS Assay for Lipid Storage Modulators in Drosophila S3 Cells;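 on cell number change: cells counted by Cell Tracker Red CMTPX staining in the red channel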; on lipid storage change, negative = inhibition: on the % scale 0 is the no-effect control and ±100 the full control effect
# Settings: BODIPY lipid droplet fluorescence, 18-24 h, cells fed with added oleic acid; cell number change: measured here: cell count max response; series mostly up to 46.1 µM
# Method in brief: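 Drosophila S3 cells loaded with oleic acid (400 uM, as added) and compounds at several concentrations; lipid droplets imaged by 488-nm laser-scanning cytometry, 500–530 nm intensity and object ratio to cell channel. Percent activity normalized to 20 uM Triacsin C.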
# Potency means the concentration at half of the fitted maximal effect.
SMILES,Potency,cell number change,"lipid storage change, negative = inhibition"
N#Cc1ccsc1NC(=O)CSc1nnc(-c2ccccc2)o1,inactive,20.1%,–
CCNS(=O)(=O)c1ccc(C(=O)OCc2cc(=O)oc3cc(OC)ccc23)cc1,inactive,12.6%,–
CSc1cc(C)n(-c2ccc(Cl)cc2)c(=S)c1C(C)=O,inactive,5.69%,–
O=C(Nc1cc(Cl)cc(Cl)c1)C1CCCC1,20.6 µM (active),-3.7%,–
O=C(Nc1cccc2ncccc12)c1cccnc1,inactive,4.51%,–
CCCCNC(=O)COC(=O)c1c2c(nc3ccccc13)CCC2,7.31 µM (active),1.26%,–
O=C(NC(Cc1c[nH]c2ccccc12)C(=O)O)c1ccc(F)cc1 (configuration not stated),inactive,-8.38%,–
COc1ccc(CCNC(=O)CCCn2c(=O)c3cccn3c3cccnc32)c(OC)c1,16.4 µM (active),-19.3%,–
CC(C)(C)c1ccc(C(=O)N2CCC3(CC2)NCCc2[nH]cnc23)cc1,inactive,22.1%,–
COc1cc(NCC(=O)Nc2cccc(S(=O)(=O)N3CCCCC3)c2)cc(OC)c1OC,inactive,-2.08%,–
O=C(Cc1ccccc1F)Nc1ccc(S(=O)(=O)Nc2ncccn2)cc1,0.146 µM (active),16.8%,–
COc1cc(CC(=O)OCC(=O)Nc2ccc(S(=O)(=O)N3CCCC3)cc2)cc(OC)c1OC,inactive,-19.3%,–
CC1CCN(Cc2nnnn2-c2ccc(Cl)cc2)CC1,13 µM (active),-6.07%,–
CC1CCN(C(=O)C2CCN(c3ncnc4c3nc3n4CCCCC3)CC2)CC1,3.66 µM (active),-15%,–
CC(C)OCCCNc1nc(-c2ccccc2)nc2ccccc12,inactive,-18%,–
CCCc1cc(=O)oc2c(C)c(OCC(=O)NCCCN3CCOCC3)ccc12,inactive,7.37%,–
Cc1c(N=Cc2ccccn2)c(=O)n(-c2ccccc2)n1C,16.4 µM (active),-11.2%,–
O=C(O)c1ccccc1C(=O)N1CC=C(c2ccccc2)CC1,inactive,1.73%,–
CCN(CC(=O)Nc1ccc(NC(C)=O)cc1)C(=O)CSc1ncnc2sc(C)c(C)c12,inactive,–,–
O=C1N=C(N2CCN(c3cccc4ccccc34)CC2)S/C1=C/c1cccs1,inactive,–,–
Oc1ccc(-c2csc(-c3cccnc3)n2)cc1O,inactive,-16.9%,–
Cn1c(=O)c(C(=O)NNC(=O)c2ccccc2Br)c(O)c2ccccc21,inactive,7.83%,–
O=C(c1ccc(C#CC2(O)CCCCC2)cc1)N1CCOCC1,inactive,5.75%,–
S=c1[nH]nc(CN2CCCCC2)n1Cc1ccccc1,inactive,-2.92%,–

SMILES,Potency,cell number change,"lipid storage change, negative = inhibition"
Cc1ccc(OCCOCCn2ccnc2)c(Br)c1,inactive,-17%,–
Cc1ccc(-c2nn(-c3ccccc3)c3[nH]c(=O)c(CNCCN(C)C)cc23)cc1,inactive,-8.5%,–
CCCCC(=O)N1CCCC(C(=O)OCC)C1 (configuration not stated),inactive,23.1%,–
O=Cc1ccc(OCC(=O)Nc2ccccc2-c2ccccc2)cc1,inactive,18%,–
CCc1ccc(C(C(=O)NCc2ccc(F)cc2)N(C(=O)c2csnn2)C2CC2)cc1 (configuration not stated),inactive,-0.952%,–
O=S(=O)(Nc1ccc(Br)cc1)c1cccc(NC(=S)NCCN2CCOCC2)c1,inactive,13%,–
CC(=O)N1c2ccc(S(=O)(=O)N(C)CC(=O)NC3CCCCC3C)cc2CC1C (configuration not stated),inactive,–,–
O=C(Cn1nc2ccccc2n1)N/N=C/c1ccc(F)cc1,inactive,-8.94%,–
Cc1ccc(OCC(=O)Nc2ccccc2C(=O)N2CCCCC2)cc1,inactive,24.3%,–
O=C(COC(=O)C1CC1)NCc1ccccc1,inactive,–,–
O=C(CNc1cccc(S(=O)(=O)N2CCCC2)c1)Nc1ccc(F)c(F)c1,inactive,2.77%,–
CCCNC(=O)c1ccc(N2CCC3(CC2)CC(c2cccc(Br)c2)=NO3)c(NC(=O)c2cccc(C)c2)c1,inactive,-6.01%,–
COC(=O)COc1ccc(S(=O)(=O)N2CCc3ccccc3C2)cc1,7.31 µM (active),22.6%,–
COc1ccccc1NC(=O)CCc1nnc2ccc(N3CCC4(CC3)OCCO4)nn12,2.06 µM (active),-20.4%,–
C=C(C)Cn1c(-c2ccncc2)n[nH]c1=S,inactive,-24.7%,–
COc1ccc(C(=O)COC(=O)C(CCSC)NC(=O)COc2ccccc2)cc1 (configuration not stated),inactive,-12.5%,–
CC(=O)NC(Cc1ccc(C)cc1)C(=O)NC1CCN(C(=O)NCc2ccccc2)CC1 (configuration not stated),inactive,13.3%,–
Cc1nc2ccccn2c1C(=O)NNC(=O)Nc1cccc(C(F)(F)F)c1,1.46 µM (active),-6.44%,–
CCCc1cc(=O)oc2cc(C)cc(OC(C)C(=O)NCCCN3CCOCC3)c12 (configuration not stated),inactive,6.42%,–
COC(=O)c1ccc(N2CCN(c3ccccc3)CC2)c(N)c1,inactive,6.3%,–
O=C(NC(Cc1ccccc1)C(=O)O)/C(=C\c1cccc([N+](=O)[O-])c1)NC(=O)c1ccco1 (configuration not stated),inactive,–,–
COC(=O)c1ccc(NC(=O)CCNS(=O)(=O)c2cccc3nonc23)cc1,inactive,6.69%,–
O=C(NCC1CCCCC1)c1cccc(S(=O)(=O)N2CCCC2)c1,inactive,3.1%,–
Cc1ccc(C2C(C(=O)c3ccco3)=C(O)C(=O)N2c2ncccn2)cc1 (configuration not stated),inactive,10.6%,–

SMILES,Potency,cell number change,"lipid storage change, negative = inhibition"
O=C(CS(=O)(=O)Cc1ccccc1)NCc1ccco1,inactive,-5.74%,–
COCCOCC(=O)Nc1ccc(S(=O)(=O)Nc2cc(C)nc(C)n2)cc1,inactive,21.3%,–
COc1ccc(CNc2nnnn2C)c(OC)c1,0.651 µM (active),-2.1%,–
CCOC(=O)COc1ccc(Br)cc1/C=C/c1[nH]c(=O)[nH]c(=O)c1[N+](=O)[O-],inactive,-18.1%,–
CCCn1c(NC(=O)c2ccc([N+](=O)[O-])o2)nc2ccccc21,6.51 µM (active),-9.34%,–
COc1ccc(NC(=O)/C(C#N)=C/c2cccnc2)c(OC)c1,inactive,-14.9%,–
Cc1csc(NC(=O)CSC2=NS(=O)(=O)c3cc(F)ccc3N2)n1,–,–,27.8% [at 0.0737 µM] (inactive)
COc1cc(/C=C2/C(=N)N3N=C(C)SC3=NC2=O)ccc1OS(=O)(=O)c1ccc(C)cc1,inactive,-5.04%,–
Cc1cc(=O)oc2c(C)c(OCC(=O)NCCCN3CCCC3=O)ccc12,inactive,-21.7%,–
O=C(CCCN1C(=O)/C(=C/c2ccccc2Cl)SC1=S)NCCCN1CCOCC1,inactive,16.8%,–
CN(C)CCOCCOc1ccccc1-c1ccccc1,inactive,-9.8%,–
COc1nc(OC)nc(N2CCC(C(=O)Nc3cccc4c3CCCC4)CC2)n1,inactive,-6.45%,–
O=C1c2ccccc2C(=O)c2c(NCCCN(CCO)CCO)cccc21,–,7.53%,13.2% [at 9.22 µM] (inactive)
O=C(CN1CCOC1=O)N1CCCC(N2CCN(c3cccc(C(F)(F)F)c3)CC2)C1 (configuration not stated),inactive,-10.2%,–
CCCN(CC(=O)Nc1ccccc1C)C(=O)c1ccc(-c2ccc([N+](=O)[O-])cc2)o1,11.6 µM (active),–,–
C[C@H](NC(=O)CCn1nnc2ccccc2c1=O)C(=O)O,inactive,-17.6%,–
CC(=O)c1ccc(NC(=O)Nc2ccc(S(=O)(=O)N3CCCC3)cc2)cc1,9.2 µM (active),-4.34%,–
O=C(C1COc2ccccc2O1)N1CCN(c2ccccc2O)CC1 (configuration not stated),inactive,-2.02%,–
Cc1ccc2nc(SC(C)C(=O)N3CCCC3)[nH]c2c1 (configuration not stated),inactive,17.4%,–
Cc1cccc2cc3c(N)c(C(=O)Nc4ccc(N5CCOCC5)cc4)sc3nc12,inactive,-1.66%,–
Nc1ccc(S(=O)(=O)c2ccc(N)c(N)c2)cc1,inactive,15.7%,–
CCOCCCn1c(=S)[nH]c2cc(C(=O)NCCc3ccccc3)ccc2c1=O,inactive,–,–
CCc1ccc(NC(=O)c2ccc(NC(=O)C3CCCO3)cc2)cc1 (configuration not stated),inactive,8.55%,–
CCc1c(C)nc(N)n2c(SCC(=O)Nc3ccccc3OC)nnc12,inactive,6.92%,–

SMILES,Potency,cell number change,"lipid storage change, negative = inhibition"
COC(=O)[C@@H](NC(=O)NCc1ccccc1F)C(C)C,25.9 µM (active),-6.12%,–
O=C(O)C1CCCCC1C(=O)NCCCc1ccccc1 (configuration not stated),inactive,-1.96%,–
COc1ccc([C@@H]2[C@@H]3C(=O)N(C(C)(C)C)C(=O)[C@@H]3[C@]3(Cc4ccc(Cl)cc4)C(=O)N(c4ccc(OC)cc4)C(=O)N23)cc1,inactive,16%,–
Cc1ccccc1NC(=S)NC(C)CCc1ccccc1 (configuration not stated),inactive,-4.86%,–
CCN(CC#CCC(O)(c1ccccc1)c1ccccc1)C(C)C,inactive,1.67%,–
Cc1nn(C)c(Cl)c1CN1CCN(CCC(C)C)C(CCO)C1 (configuration not stated),inactive,11.3%,–
CCOC(=O)CN1C(=O)C(O)(c2c(C)[nH]c3ccccc23)c2ccccc21 (configuration not stated),inactive,8.53%,–
CCCCCCSc1ccc([C@@H]2[C@H]3C(=O)N(C)C(=O)[C@H]3[C@]3(C(=O)OC)CCCCN23)cc1,20.6 µM (active),–,–
Cc1ccccc1C(=O)Nc1cccc(-c2ccc3nncn3n2)c1,inactive,10.3%,–
O=C(CCN1CCCC1=O)NC1CCCc2c1cnn2-c1ccccc1F (configuration not stated),inactive,11%,–
CC(C)(C)OC(=O)N1CCC(C(=O)O)CC1,inactive,14%,–
Cc1cc(C)c(C#N)c(SCCN2CCCCC2)n1,inactive,-24.3%,–
CCCCCOC(=O)CCN1C(=O)/C(=C2\SC(=S)N(CCC(=O)OCCCCC)C2=O)SC1=S,inactive,-3.31%,–
Nc1nc2ccc(C(=O)Nc3ccccc3)cc2s1,inactive,-10.8%,–
Cc1nc(Cl)sc1C(=O)Nc1ccc(C(F)(F)F)cc1,1.64 µM (active),-0.73%,–
COc1cccc(C(=O)OC2CCCN(C)C2)c1 (configuration not stated),23.1 µM (active),-20.8%,–
CCOc1ccc(C(=O)OCC(=O)N2CCCC2)cc1OCC,inactive,-21%,–
O=C1c2ccccc2C(=O)C1c1ccccn1,inactive,7%,–
COc1cccc(NC(=O)CN(C)C(=O)c2ccc(S(=O)(=O)Nc3ccccc3C)cc2)c1,inactive,-4.07%,–
O=C(Cc1c(F)cccc1Cl)NCCCn1ccnc1,inactive,-2.56%,–
COc1ccc(OC)c(NC(=O)CC(NCCC2=CCCCC2)C(=O)O)c1 (configuration not stated),4.61 µM (active),1.58%,–
